This is a sample that favours compounds with a hit; in the whole collection about 9% have one here.
BAZ2B inh = BAZ2B (human) inhibition | AlphaScreen BAZ2B-H3K14Ac peptide displacement | Potency, µM (series often up to 114 µM), without a hit: at the top dose activity change, negative = inhibition, usual class: inhibitors | Q9UIF8 | 360,000 tested, 4.4% active; note: % is set by controls: 0 for no effect and ±100 for the full control effect; nearly all actives have a fitted effect of over 60% in size
Target sequence (Q9UIF8 whole entry, looked up): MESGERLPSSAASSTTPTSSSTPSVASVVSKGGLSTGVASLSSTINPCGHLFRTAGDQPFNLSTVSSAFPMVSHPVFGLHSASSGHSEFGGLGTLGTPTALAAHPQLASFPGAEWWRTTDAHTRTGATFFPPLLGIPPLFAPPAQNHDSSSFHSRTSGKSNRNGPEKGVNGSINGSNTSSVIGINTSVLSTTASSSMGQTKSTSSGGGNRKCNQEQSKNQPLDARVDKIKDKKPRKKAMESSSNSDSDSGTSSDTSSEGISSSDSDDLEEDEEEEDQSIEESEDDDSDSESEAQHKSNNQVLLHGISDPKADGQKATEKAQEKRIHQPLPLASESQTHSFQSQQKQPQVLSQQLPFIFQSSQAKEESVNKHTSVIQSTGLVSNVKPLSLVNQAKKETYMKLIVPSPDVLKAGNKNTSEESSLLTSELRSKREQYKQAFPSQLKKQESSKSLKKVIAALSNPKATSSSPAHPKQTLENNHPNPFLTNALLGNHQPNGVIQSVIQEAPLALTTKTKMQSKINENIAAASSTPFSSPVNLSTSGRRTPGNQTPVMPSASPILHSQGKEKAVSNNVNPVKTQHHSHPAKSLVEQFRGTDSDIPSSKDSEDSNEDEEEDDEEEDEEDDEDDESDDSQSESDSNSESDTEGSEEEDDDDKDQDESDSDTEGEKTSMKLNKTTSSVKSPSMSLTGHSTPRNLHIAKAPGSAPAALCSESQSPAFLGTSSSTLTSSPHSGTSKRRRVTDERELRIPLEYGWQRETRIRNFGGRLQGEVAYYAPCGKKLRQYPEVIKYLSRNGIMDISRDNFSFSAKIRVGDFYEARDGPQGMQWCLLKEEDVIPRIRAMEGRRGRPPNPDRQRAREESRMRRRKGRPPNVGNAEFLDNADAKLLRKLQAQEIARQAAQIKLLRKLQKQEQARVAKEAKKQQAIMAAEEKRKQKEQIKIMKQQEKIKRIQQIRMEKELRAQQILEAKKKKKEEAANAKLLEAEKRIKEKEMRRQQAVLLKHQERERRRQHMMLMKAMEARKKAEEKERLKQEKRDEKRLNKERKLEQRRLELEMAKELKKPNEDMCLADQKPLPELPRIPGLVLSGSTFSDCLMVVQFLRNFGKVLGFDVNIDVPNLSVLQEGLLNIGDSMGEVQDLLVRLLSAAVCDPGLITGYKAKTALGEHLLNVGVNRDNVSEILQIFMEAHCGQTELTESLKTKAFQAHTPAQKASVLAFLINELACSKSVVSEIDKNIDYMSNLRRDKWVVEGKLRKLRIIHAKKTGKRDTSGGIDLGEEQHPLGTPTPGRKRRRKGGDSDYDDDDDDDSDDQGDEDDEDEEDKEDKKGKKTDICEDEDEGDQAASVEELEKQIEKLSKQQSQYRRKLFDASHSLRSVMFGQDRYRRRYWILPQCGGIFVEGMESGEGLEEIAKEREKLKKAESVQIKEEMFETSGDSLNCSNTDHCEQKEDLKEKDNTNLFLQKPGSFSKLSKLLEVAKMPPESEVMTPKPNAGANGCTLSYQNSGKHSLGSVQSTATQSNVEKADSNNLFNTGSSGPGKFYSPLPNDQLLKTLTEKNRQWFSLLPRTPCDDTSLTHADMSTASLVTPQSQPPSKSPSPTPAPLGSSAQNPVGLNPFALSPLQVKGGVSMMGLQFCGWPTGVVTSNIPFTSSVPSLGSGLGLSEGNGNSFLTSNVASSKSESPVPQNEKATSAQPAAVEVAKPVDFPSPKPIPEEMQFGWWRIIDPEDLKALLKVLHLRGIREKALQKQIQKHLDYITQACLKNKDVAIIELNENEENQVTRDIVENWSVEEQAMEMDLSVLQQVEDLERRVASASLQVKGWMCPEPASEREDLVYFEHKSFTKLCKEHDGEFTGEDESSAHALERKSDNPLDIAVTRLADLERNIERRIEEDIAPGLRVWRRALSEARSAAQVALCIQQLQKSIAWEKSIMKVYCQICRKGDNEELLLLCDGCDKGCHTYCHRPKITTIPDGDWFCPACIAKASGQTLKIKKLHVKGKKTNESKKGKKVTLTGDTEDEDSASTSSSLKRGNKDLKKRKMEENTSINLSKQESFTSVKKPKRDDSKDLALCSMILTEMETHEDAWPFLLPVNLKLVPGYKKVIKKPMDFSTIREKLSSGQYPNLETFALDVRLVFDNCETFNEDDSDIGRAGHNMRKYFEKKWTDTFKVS
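AlphaScreen displacement of biotin-H3(5-23)K14Ac peptide (50 nM final) from BAZ2B (50 nM final) in PBS pH 7.4, 0.01% Tween-20; complex preformed 30 min RT, then compounds (top 110 uM) 30 min RT, beads 20 min dark.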
PLK1 PBD inh = inhibitors of human PLK1 polo-box domain binding; P53350; Plk1 PBD binding of FITC phosphopeptide, fluorescence polarization; Potency, µM, without a hit: max response, negative = inhibition, usual class: inhibitors; 360,000 tested, 2.8% active; AID 720504; note: series mostly up to about 57 µM; % is set by controls: 0 for no effect and ±100 for the full control effect; nearly all actives have a fitted effect of over 65% in size
12-LOX inh = inhibitors of human 12S-lipoxygenase ALOX12; P18054; purified 12hLO, xylenol orange hydroperoxide absorbance; Potency, µM (titrated, usually from 108 µM), inactives show at the highest dose activity change, negative = inhibition, hits mostly inhibitors; 580,000 tested, 1.1% active; AID 1671190; note: % is set by controls: 0 for no effect and ±100 for the full control effect
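Purified human 12hLO at 150 nM in 25 mM Hepes, 0.01% Triton X-100, pH 7.0, preincubated 15 min at room temperature with compound. Reaction started with 40 uM arachidonic acid, 30 min at room temperature. Hydroperoxide measured by Fe-xylenol orange, 573/405 nm absorbance ratio.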
G9a block = blocks human histone lysine methyltransferase G9a | Potency, µM (titrated, usually from 102 µM), without a hit: at the highest dose activity, negative = inhibition, hits mostly inhibitors | G9a H3K9 monomethylation, AlphaScreen, 2 h | AID 504332 | Q96KQ7 | 350,000 tested, 8.8% active; note: % is set by controls: 0 for no effect and ±100 for the full control effect; nearly all actives have a fitted effect of over 75% in size
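Quantitative HTS format: methyltransferase activity on a biotin-tagged H3K9 peptide is measured by AlphaScreen, using a rabbit anti-monomethyl-H3K9 antibody with streptavidin donor and anti-IgG acceptor beads. Final levels are 20 nM enzyme, 500 nM peptide, 20 uM SAM; 2 h RT.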
HP1b binding inh = inhibitors of HP1-beta chromodomain binding to methylated histone tails | AlphaScreen HP1-beta / biotin-H3K9me3 peptide binding | Potency, µM (titrated, usually from 114 µM), for the others: at the top dose activity change, negative = inhibition, actives largely listed as inhibitors | 390,000 tested, 0.56% active | AID 540317; note: nearly all actives have a fitted effect of over 70% in size
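HP1-beta protein (50 nM final) preincubated 30 min at room temperature with biotinylated H3(1-18)K9me3 peptide (50 nM) in PBS pH 7.4, 0.01% Tween-20, then compound added for 30 min. AlphaScreen streptavidin donor/nickel chelate acceptor beads (10 ug/mL final), 30 min dark, luminescence read.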
JMJD2A Tudor inh = inhibitors of human JMJD2A Tudor domain. AlphaScreen JMJD2A-Tudor / H3K4me3 peptide binding. Potency, µM (titrated, usually from 114 µM), inactives show at the top dose activity change, negative = inhibition, most hits filed as inhibitors. 390,000 tested, 4.4% active. AID 504339; note: % is set by controls: 0 for no effect and ±100 for the full control effect; nearly all actives have a fitted effect of over 50% in size
* marks the source's active call; other numbers are inactive results; ? = inconclusive; / = no result shown; [ ] = dose if it differs, or a comment. Calls come from the whole dose curve; as a rule, active = well fitted curve in the direction sought with a large enough effect; inconclusive = small, poorly fitted or top-dose-only effect, or another doubt; inactive = no such curve, though single readings can be large; an effect the other way counts as inactive or inconclusive. Potency is the fitted concentration of half-maximal effect.

SMILES	BAZ2B inh	PLK1 PBD inh	12-LOX inh	G9a block	HP1b binding inh	JMJD2A Tudor inh
Cc1nn(-c2ccc(N3CCOCC3)nn2)c(C)c1CCC(=O)NCc1ccco1	/	/	-3.5%	/	/	/
CCOC(=O)c1c(NC(=O)COc2ccc(OC)cc2)sc(C(=O)N(CC)CC)c1C	?	/	-11.2%	-38.5%[59 µM]	13.0%	-16.4%
CCOc1ccc(/C=C2/C(=N)N3OC(C)=CC3=NC2=O)cc1OC	-3.2%	21.2µM*	-4.8%	-47.2%	-7.1%	-17.5%
COc1ccccc1Nc1nc(NCc2ccco2)c2ccccc2n1	?	7.8%	?	50.1µM*	10.8%	-31.3%
O=C(O)CNS(=O)(=O)c1c(Cl)cccc1Cl	-1.0%	4.7%	?	4.9%	18.9%	14.1µM*
COc1nn(CC(=O)N2N=C(C)CC2(O)C(F)F)cc1[N+](=O)[O-] (configuration not stated)	2.9%	-7.6%	0.6%	13.8%[59 µM]	12.7%	-2.1%
CCOC(=O)C1=C(O)/C(=C\c2cc(C)n(-c3ccc(F)cc3)c2C)N=C1C	?	?	35.5µM*	?	-7.3%	?
O=C(CSc1ccccc1F)Nc1ccc(N2CCOCC2)cc1	13.2%	-19.0%	14.1%	?	29.1%	-15.8%
CN(C)c1ccc(CNC(=O)CCCN2C(=O)CCn3nc(-c4cn(C)c5ccccc45)cc32)cc1	-4.0%	/	-29.9%	13.5%[59 µM]	9.1%[57 µM]	-26.8%
O=c1cc(CO)oc(C(Nc2ccccn2)c2ccc(C(F)(F)F)cc2)c1O (configuration not stated)	-7.3%	?	?	1.58µM*	-16.9%	-17.1%
COc1ccc(CCN(C)C(=O)C2CCN(Cc3cccc(OC)c3OC)CC2)cc1OC	?	-2.9%	?	/	-16.2%	3.16µM*
Cc1cc(C(=O)N2CCC(c3n[nH]c(=O)n3Cc3ccccc3)CC2)on1	/	/	8.7%	/	/	/
COc1ccc(NC(=O)C2Cn3cccc3C(=O)N2)c(OC)c1 (configuration not stated)	/	/	2.5%	/	/	/
O=C(Nc1ncccn1)c1cc([N+](=O)[O-])cc([N+](=O)[O-])c1	-0.7%	-2.6%	-30.8%	15.0%[59 µM]	8.2%	-25.5%
Cc1ccc(-n2c(SCC(=O)c3c(N)n(C4CC4)c(=O)[nH]c3=O)nnc2N2CCOCC2)cc1	-1.8%	-6.6%	18.1%	-36.7%	21.1%	-5.4%
C[N+](C)(CCCCCCCCCC[N+](C)(C)C1CCCCC1)C1CCCCC1	/	/	15.8µM*	/	/	/
CCNc1nc(NCC)n2c(SCC(=O)Nc3ccc(C)c(C)c3)nnc2n1	50.1µM*	-2.2%	11.8%	3.55µM*	3.0%	-8.9%
COc1ccc(C(=O)NNC(=O)Cc2ccc([N+](=O)[O-])cc2)cc1	-2.5%	-6.5%	11.2%	-0.4%[59 µM]	17.1%	-12.2%
CCOC(=O)c1ccc(NC2=CC(=O)C(=O)c3ccccc32)cc1	?	-27.1%	?	?	?	?
O=c1cnnc(N/N=C/c2ccccn2)[nH]1	8.91µM*	21.2µM*	64.0%	32.2%	20.5%	3.16µM*
O=C(NC(=S)Nc1ccc(CN2CCOCC2)cc1)c1cccc([N+](=O)[O-])c1	?	-19.4%	-21.8%	?	-4.6%	-28.3%
Cc1cccc(N/N=C/c2ccc(F)c(F)c2)c1	/	/	5.62µM*	/	/	/
O=C(CSc1ccccc1C(=O)O)c1ccc([N+](=O)[O-])cc1	?	11.9µM*	-9.5%	20µM*	?	20µM*
CCCC(=O)N1CCN(c2nc3c(OC)ccc(Cl)c3s2)CC1	-1.4%	26.7µM*	-0.1%	16.6%	2.9%	-25.2%
CCCCN(C(=O)c1ccc2c(c1)OCCO2)c1c(N)n(CC(C)C)c(=O)[nH]c1=O	-4.1%	-2.9%	-10.8%	44.7µM*	38.5%	0.0%
SMILES	BAZ2B inh	PLK1 PBD inh	12-LOX inh	G9a block	HP1b binding inh	JMJD2A Tudor inh
N=C1/C(=C/c2ccc(Br)o2)C(=O)N=C2SC(CC(=O)N3CCCC3)=NN12	50.1µM*	?	-8.8%	?	9.6%	?
COc1cc(NS(=O)(=O)c2ccc(NC(=S)NC(=O)c3ccco3)cc2)nc(OC)n1	?	-7.4%	?	/	9.9%	-11.6%
CC1=Nc2ccccc2/C1=C\c1sc(Nc2ccc(C)cc2)nc1O	?	6.3%	-3.4%	7.4%[59 µM]	5.6%	-21.5%
COc1cccc(C(=O)CN2CCN(S(=O)(=O)c3cccc([N+](=O)[O-])c3)CC2)c1	1.7%	-6.7%	-2.2%	20µM*	27.6%	-15.6%
Cc1ccc(NC(=O)CN2C(=O)COc3ccc(S(=O)(=O)N4CCCCCC4)cc32)cc1Cl	0.2%	/	-16.0%	27.7%[59 µM]	61.9%	9.5%
O=C(Cn1c(=O)c2cccn2c2cccnc21)NCc1cccc(F)c1	-2.8%	/	-5.3%	1.3%[59 µM]	29.7%	-3.3%
COc1ccc(SC[C@H](C)CN2CC[C@H](NC(=O)OCc3ccccc3)CCC2=O)cc1	/	-27.2%	?	/	30.0%	?
C=CCOc1ccc(/C(O)=C2/C(=O)C(=O)N(CCCN3CCOCC3)C2c2ccc(OC)cc2)cc1 (configuration not stated)	-4.2%	-8.8%	?	?	8.9%	-28.5%
Cc1ccc(N2C(=O)c3cccc(Oc4ccc(Cl)cc4)c3C2=O)c(C)c1	2.0%	7.7%	5.5%	-6.0%[59 µM]	36.0%	-9.7%
COc1ccc(Nc2c(-c3ccc(C)cc3)nc3cnccn23)cc1	?	1.2%	?	50.1µM*	-12.9%[57 µM]	44.7µM*
COc1ccc(NC(=O)CN(C)C(=O)/C=C/c2cn(-c3ccccc3)nc2-c2ccc(C)cc2)cc1	-1.6%	-1.8%	-2.5%	?	-6.4%	-34.5%
CCOC(=S)N/C(=N\S(=O)(=O)c1ccccc1)c1ccccc1	11.0%	18.9µM*	?	10µM*	?	-6.7%
CCc1cccc(C)c1NC(=O)CSc1nc2ccc(N3C(=O)c4ccccc4C3=O)cc2s1	3.3%	-4.9%	25.9%	/	40.3%	-6.2%
Cc1cccc(NC(=O)CSCC(=O)Nc2cccc(S(=O)(=O)N3CCCCCC3)c2)c1	-35.9%	-8.6%	?	35.5µM*	0.7%	-21.4%
O=C(Nc1ccc(S(=O)(=O)Nc2ncccn2)cc1)c1ccc(F)c(S(=O)(=O)N2CCOCC2)c1	-1.2%	29.9µM*	-28.1%	5.0%[12.7 µM]	9.9%	?
Cc1ccc(C)c(Nc2c([N+](=O)[O-])ccc3nonc23)c1	3.55µM*	-1.8%	0.1%	?	?	-31.2%
CC1CCc2c(nc3ncnn3c2NCCN(C)C)C1 (configuration not stated)	-25.5%	?	8.7%	3.98µM*	12.1%	56.2µM*
Fc1ccc(-c2cc(CC3(NCc4ccc(OC(F)(F)F)cc4)COC3)no2)cc1	/	/	20.3%[176 µM]	/	/	/
